Measurements from PubChem BioAssay AID624115 (Johns Hopkins Ion Channel Center, 2012).
Hit rate of the full screen: of about 4,000 compounds, about 350 (8.8%) were called active.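 How the source made its calls: active means calcium fluorescence ratio at least three times the spread of buffer wells, meaning a non-specific response in parental cells; inactive means the rest.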 Many of the other results were omitted from the sample, so actives are more common in it than they were.

Assay: calcium response in parental HEK293 cells, primary screen, counter-screen for MrgX1 agonist project, cell-based, Fluo-4 calcium flux, duplicate, agonist mode (AID 624115)
Settings: parental HEK293, Fluo-4 calcium fluorescence (FDSS), at 10 µM; stronger effect = higher value

| SMILES | fluorescence ratio F(max-min)/F0 |
| --- | --- |
| CCCCC(=O)N/N=C/c1c(O)n(CC)c(=S)n(CC)c1=O | 78.9 (active) |
| C=CCN1C(=O)C2(C(C(=O)OCC)=C(N)Oc3c2c(=O)oc2ccccc32)c2ccccc21 (stereo not given) | inactive |
| COc1ccc(S(=O)(=O)NCc2ccc(C(=O)N3CCC4(CC3)OCCO4)cc2)cc1 | inactive |
| CCCCCn1c(=O)c(C(=O)NCc2ccccc2)c(O)c2ccccc21 | inactive |
| O=C(CCN1CCCCC1)NCC(=O)Nc1ccc(Br)cc1C(=O)c1ccccc1 | inactive |
